Reference: the supplement of paper PMC7411640
Counter-ions that a name gives are not always drawn.

Test system: MDA-MB-468
Assay: phospho-S6 immunofluorescence (DAPI-normalised), per-plate z-score; higher = higher phospho-S6 signal (less pathway suppression)
Settings: 24 h
Protocol: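 GPCR-targeted compound library (MedChemExpress HY-L006) tested on MDA-MB-468 PTEN-null TNBC cells in 384-well plates at 0.1, 1 or 10 uM, combined with vehicle, GDC0941 450 nM or lapatinib 1 uM, for 24 h. Phospho-S6 (S240/244) immunofluorescence normalised to DAPI and expressed as a per-plate z-score; values are the mean of biological triplicates.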

Compound | phospho-S6 immunofluorescence (z-score) (co-treatment: GDC0941 450 nM) | phospho-S6 immunofluorescence (z-score) (co-treatment: lapatinib 1 uM) | phospho-S6 immunofluorescence (z-score) (co-treatment: vehicle)
N=C(N)N/N=C/c1c(Cl)cccc1Cl [Guanabenz (Acetate)] (compound 10 µM) | 0.61 | -0.12 | -0.2
CCN(CCCc1ccccc1)CCCc1ccccc1 [Alverine (citrate)] (compound 10 µM) | -0.52 | -1.04 | 0.02
CCc1cnc(N2CCC(c3nc(COc4ccc(-n5cnnn5)cc4)cs3)CC2)nc1 (compound 10 µM) | -3.23 | -3.56 | -6.72
C[C@H](NC(=O)c1cc(Cl)ccc1Oc1ccc(F)cc1)c1ccc(C(=O)O)cc1 (compound 10 µM) | -0.64 | 0.18 | 0.3
CCC1(c2c[nH]cn2)Cc2ccccc2C1 [Atipamezole (hydrochloride)] (compound 10 µM) | -0.61 | 0.37 | 1.24
CCC(N)(C(=O)O)c1ccc(C(=O)O)cc1 (stereo unspecified) (compound 10 µM) | 0.66 | 0.12 | -0.54
NC(=O)c1ccc[n+]([O-])c1 [Nicotinamide N-oxide] (compound 10 µM) | 0.09 | 0.22 | -0.26
CC(C)C[C@H](NC(=O)[C@H](CC(C)C)NC(=O)[C@H](Cc1ccccc1)NC(=O)[C@@H](N)CO)C(=O)N[C@@H](CCCN=C(N)N)C(=O)N[C@@H](CC(N)=O)C(=O)O (compound 10 µM) | -1.01 | -0.25 | 0.03
CC1(C)O[C@@H]2C[C@H]3[C@@H]4C[C@H](F)C5=CC(=O)C=C[C@]5(C)[C@@]4(F)[C@@H](O)C[C@]3(C)[C@]2(C(=O)CO)O1 [Fluocinolone (Acetonide)] (compound 10 µM) | -0.92 | 0.83 | -0.53
CCOCCn1c(C2CCN(CCc3ccc(C(C)(C)C(=O)O)cc3)CC2)nc2ccccc21 [Bilastine] (compound 10 µM) | 0.51 | 0.94 | -0.28
C[N+]1(C)[C@@H]2CC[C@H]1C[C@@H](OC(=O)C(O)c1ccccc1)C2 (stereo partly specified) [Homatropine (methylbromide)] (compound 10 µM) | 0.87 | 1.2 | 1.2
COc1cc(N)c(Cl)cc1C(=O)NC1CCN(Cc2ccccc2)CC1 [Clebopride (malate)] (compound 10 µM) | 0.46 | -0.14 | 0.29
OCc1ccc(-c2nn(Cc3ccccc3)c3ccccc23)o1 [Lificiguat] (compound 10 µM) | 3.23 | 2.82 | 0.54
C[N+](C)(C)CCOC(N)=O [Carbamoylcholine (chloride)] (compound 10 µM) | 0.06 | 0.02 | 0.87
OCCNC1CCCc2c1[nH]c1ccc(-c3ccccc3)cc21 (stereo unspecified) (compound 10 µM) | -5.16 | -8.66 | -9.39
CN1CCN(C2=Nc3cc(Cl)ccc3Nc3ccccc32)CC1 [Clozapine] (compound 10 µM) | -0.16 | -0.32 | -0.32
CC(C)NCC(O)c1ccc(NS(C)(=O)=O)cc1 (stereo unspecified) [Sotalol (hydrochloride)] (compound 10 µM) | 1.31 | 1.24 | 0.37
CCCCc1nc(C)c(CC(=S)N(C)C)c(=O)n1Cc1ccc(-c2ccccc2-c2nnn[nH]2)cc1 [Fimasartan] (compound 10 µM) | 0.34 | 1.66 | -0.04
Cc1nc(C(=O)N2CCC[C@H]2Cc2nnc(-c3ccccc3)o2)c(-c2ccccc2F)s1 (compound 10 µM) | 0.95 | 0.29 | 0.17
CCOC(=O)c1ccc(-n2cc(Cc3cnc(OCC)nc3)c(=O)nc2SCc2ccc(F)cc2)cc1 (compound 10 µM) | -3.26 | -3.79 | -4.85
CC(C)Cc1ccc([C@@H](C)C(=O)NS(C)(=O)=O)cc1 [Reparixin] (compound 10 µM) | 0.03 | 0.34 | -1.14
CC(C)COc1ccc(CNC(=O)N(Cc2ccc(F)cc2)C2CCN(C)CC2)cc1 [Pimavanserin] (compound 10 µM) | -2.66 | -2.95 | -2.1
CC(=O)OCC(=O)NCCCOc1cccc(CN2CCCCC2)c1 [Roxatidine (Acetate Hydrochloride)] (compound 10 µM) | 0.24 | 0.32 | 0.91
CN1CCC(=C2c3ccccc3CCc3cccnc32)CC1 [Azatadine (dimaleate)] (compound 10 µM) | 0 | 0.29 | -0.32
CN1CCc2cc(Cl)c(O)cc2[C@@H](c2ccccc2)C1 (compound 10 µM) | -0.98 | -1.63 | 0.1
Cc1c(Cc2ccc3ccccc3n2)c2cc(F)ccc2n1CC(=O)O (compound 10 µM) | 0 | 0.39 | 0.58

Compound | phospho-S6 immunofluorescence (z-score) (co-treatment: GDC0941 450 nM) | phospho-S6 immunofluorescence (z-score) (co-treatment: lapatinib 1 uM) | phospho-S6 immunofluorescence (z-score) (co-treatment: vehicle)
CNS(=O)(=O)Cc1ccc2[nH]cc(CCN(C)C)c2c1 [Sumatriptan (succinate)] (compound 10 µM) | 0.01 | 0.48 | 0.55
C[C@]12C=CC(=O)C=C1CC[C@@H]1[C@@H]2[C@@H](O)C[C@@]2(C)[C@H]1CC[C@]2(O)C(=O)CO [Prednisolone] (compound 10 µM) | 0.01 | 1.18 | 0.05
Cc1ccccc1C(=O)Nc1ccc(C(=O)N2CCCC(N(C)C)c3ccccc32)cc1 (stereo unspecified) [Mozavaptan] (compound 10 µM) | -0.25 | -0.18 | -0.16
O=C(N[C@@H]1CC[C@@H](c2cccc(F)c2F)CN(CC(F)(F)F)C1=O)N1CCC(n2c(=O)[nH]c3ncccc32)CC1 (compound 10 µM) | 0.18 | 0.53 | -0.42
CN1CCC(=C2c3ccccc3C=Cc3ccccc32)CC1 [Cyproheptadine (hydrochloride)] (compound 10 µM) | -0.64 | -1.26 | 0.16
CN1[C@@H]2CC[C@H]1C[C@@H](OC(=O)C(O)c1ccccc1)C2 (stereo partly specified) [Homatropine (Bromide)] (compound 10 µM) | -0.26 | 0.08 | 0.37
CC(C)C(=O)OCC(=O)[C@@]12O[C@H](C3CCCCC3)O[C@@H]1C[C@H]1[C@@H]3CCC4=CC(=O)C=C[C@]4(C)[C@H]3[C@@H](O)C[C@@]12C [Ciclesonide] (compound 10 µM) | -3.85 | 0 | -1.25
Cc1noc(NS(=O)(=O)c2ccc(N)cc2)c1C [Sulfisoxazole] (compound 10 µM) | 1.15 | -0.03 | 0.55
COc1ccc2cc(OCC3(C(=O)O)CN(C(=O)c4ccc(F)cc4)C3)ccc2c1 (compound 10 µM) | -1.13 | 0.61 | 0.47
Nc1ccc(/C=C/c2cccc(C(=O)O)n2)cc1 (compound 10 µM) | 0.9 | 0.88 | 1.07
O=c1n(CCCN2CCN(c3cccc(Cl)c3)CC2)nc2ccccn12 [Trazodone (hydrochloride)] (compound 10 µM) | 0.41 | 0.08 | -0.51
NCCc1c[nH]cn1 [Histamine (phosphate)] (compound 10 µM) | -0.41 | -0.13 | 0.1
Cc1sc(C)c(C(=O)NC2(c3ccc(C(=O)O)cc3)CC2)c1Cc1ccc(C(F)(F)F)cc1 (compound 10 µM) | -1.42 | -0.58 | 0.73
O=C1NCCN1CCN1CCC(c2cn(-c3ccc(F)cc3)c3ccc(Cl)cc23)CC1 [Sertindole] (compound 10 µM) | -4.7 | -6.25 | -4.35
O=C(Nc1cc(Cl)cc(Cl)c1)[C@H]1CCCC[C@H]1C(=O)O (compound 10 µM) | 0.83 | 0.12 | 0.42
COc1ccc(CNC(=O)c2cc(-c3cncc(C)c3)ncc2-c2nccs2)nc1OC (compound 10 µM) | -0.61 | -0.5 | 0.26
CC[C@H](NC(=O)c1c(O)c(-c2ccccc2)nc2ccccc12)c1ccccc1 [Talnetant] (compound 10 µM) | 0.6 | 0.47 | 0.13
CC(C)[N+]1(C)[C@@H]2CC[C@H]1C[C@@H](OC(=O)C(CO)c1ccccc1)C2 (stereo partly specified) [Ipratropium (bromide)] (compound 10 µM) | -0.02 | 0.28 | -0.61
NCCCC[C@H](NC(=O)[C@@H]1CCCN1C(=O)[C@@H]1CSSC[C@H](NC(=O)CNC(=O)CNC(=O)CN)C(=O)N[C@@H](Cc2ccc(O)cc2)C(=O)N[C@@H](Cc2ccccc2)C(=O)N[C@@H](CCC(N)=O)C(=O)N[C@@H](CC(N)=O)C(=O)N1)C(=O)NCC(N)=O [Terlipressin] (compound 10 µM) | 0.05 | 0.98 | 0.08
C=CCN1CCCC1CNC(=O)c1cc(S(N)(=O)=O)cc(OC)c1OC (stereo unspecified) [Veralipride] (compound 10 µM) | -0.02 | 1.05 | 0.08
COc1ccccc1Oc1c(NS(=O)(=O)c2ccc(C)cn2)nc(-c2ccncc2)nc1OC [Avosentan] (compound 10 µM) | -0.03 | -0.67 | -0.65
N[C@@H](COP(=O)(O)O)C(=O)O [O-Phospho-L-serine] (compound 10 µM) | 0.23 | 0.05 | -0.66
C[C@@H](OC[C@@]1(c2ccccc2)CC[C@]2(CCC(=O)N2)CN1)c1cc(C(F)(F)F)cc(C(F)(F)F)c1 [Rolapitant] (compound 10 µM) | -4.35 | -3.8 | -0.65
Cc1ccccc1N1CCN(CCc2nnc3n2CCCC3)CC1 [Dapiprazole (hydrochloride)] (compound 10 µM) | 0.31 | -0.49 | -0.32
CC(C)=CCC[C@](C)(O)[C@H]1CC[C@]2(C)[C@@H]1[C@H](O)C[C@@H]1[C@@]3(C)CC[C@H](O)C(C)(C)[C@@H]3[C@@H](O)C[C@]12C [(20S)-Protopanaxatriol] (compound 10 µM) | -1.71 | -2.12 | -0.03
Clc1cccc(COc2cncc(N3CCNCC3)n2)c1 (compound 10 µM) | -1.03 | -4.09 | 0.21
